The values that follow come from PubChem BioAssay (EPA / NIEHS).

“And” between values parts separate entries of the source, which are not always exact repeats. Equal entries are not always repeated. Results filed as inconclusive are left out. More than one record can exist for a structure, and the calls need not agree. The source made the active and inactive calls. How the source made its calls: active means hit-call score of the fitted dose curve at least 0.9, where 1 is the maximum; inconclusive means response in the unintended direction; inactive means score below 0.9.

human CYP2J2, CYP2J2 (gene 1573), sequence (P51589 whole entry, looked up): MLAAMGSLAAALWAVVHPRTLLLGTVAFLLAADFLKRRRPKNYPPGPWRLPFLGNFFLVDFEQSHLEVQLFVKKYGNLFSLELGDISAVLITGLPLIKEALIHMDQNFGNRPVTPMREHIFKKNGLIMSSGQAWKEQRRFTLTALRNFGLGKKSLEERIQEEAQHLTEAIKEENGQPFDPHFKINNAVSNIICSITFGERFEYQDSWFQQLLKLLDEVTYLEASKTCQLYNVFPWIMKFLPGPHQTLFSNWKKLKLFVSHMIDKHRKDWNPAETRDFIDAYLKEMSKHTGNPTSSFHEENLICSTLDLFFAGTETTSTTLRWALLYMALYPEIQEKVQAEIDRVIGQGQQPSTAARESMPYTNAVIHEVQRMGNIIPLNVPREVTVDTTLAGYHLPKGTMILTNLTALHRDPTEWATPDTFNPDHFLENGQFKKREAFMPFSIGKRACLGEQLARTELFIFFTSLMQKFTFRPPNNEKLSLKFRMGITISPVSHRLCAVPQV

This assay has as its target human CYP2J2, CYP2J2 (gene 1573) (UniProt P51589). The assay can be described thus: NVS_ADME_hCYP2J2: NovaScreen (NVS) CYP450-related Enzyme Activity (ADME) Assay for human CYP2J2 (AID 2283106). As for the experimental part:
NVS_ADME_hCYP2J2 is a biochemical, single-readout assay that uses extracted gene-proteins in a cell-free assay. Measurements were taken 1 hour after chemical dosing in a 96-well plate.NVS_ADME_hCYP2J2 is one of one assay component(s) measured or calculated from the NVS_ADME_hCYP2J2 assay. It is designed to make measurements of enzyme activity, a form of enzyme reporter, as detected with fluorescence intensity signals by Fluorescence technology.Data from the assay component NVS_ADME_hCYP2J2 was analyzed into 1 assay endpoint. This assay endpoint, NVS_ADME_hCYP2J2, was analyzed in the positive analysis fitting direction relative to Acetonitrile as the negative control and baseline of activity. Using a type of enzyme reporter, loss-of-signal activity can be used to understand changes in the enzymatic activity as they relate to the gene CYP2J2. Furthermore, this assay endpoint can be referred to as a primary readout, because this assay has produced multiple assay endpoints where this one serves a enzymatic activity function. To generalize the intended target to other relatable targets, this assay endpoint is annotated to the cyp intended target family, where the subfamily is xenobiotic metabolism.
Binding assays used specific radioligands (tritiated, iodinated) with non-radioactive competitive displacement ligands in agonist or antagonist protocols (as indicated) and various reference compounds and inhibitors to titrate specific binding to receptors and transporters. Most enzyme assays (CYPs, kinases, phosphatases, proteases, HDACs) used recombinant protein and specific substrates (fluorescence mostly, some colorimetric and radioactive) and inhibitors, followed by a biochemical separation of substrate and product. All assays for the biochemical HTS were initially run in duplicate at a single concentration (10 uM for CYP450 assays and 25 uM for all others). Assay-chemical combinations meeting a pre-defined threshold (e.g., 30% inhibition and other criteria defined below) were then run in singleton concentration-response format with maximum concentration of 20 uM for CYPs and 50 uM for all others. Each assay was run with positive and negative controls, and concurrent controls on every plate. The follow-up (secondary) screen tested active chemical-pairs in concentration series, as well as a few additional assays not tested in the primary screen, some selected negative inactives, and several cases re-run in the concentration series for confirmatory purposes.
A word on the AC50: it is the concentration at which the activity in the assay is half-maximal. With `Cc1nn(C)c(Oc2ccccc2)c1C=NOCc1ccc(C(=O)OC(C)(C)C)cc1`, the AC50 is 5.24 µM (active).

As to `CCCCOCCOCCOCc1cc2c(cc1CCC)OCO2`, the AC50 was 0.116 µM (active).

Take `C#C[C@]1(O)CC[C@H]2[C@@H]3CCc4cc(O)ccc4[C@H]3CC[C@@]21C`: the concentration at half-maximal activity (AC50) was 878 nM (active) and 2.68 µM (active) and 672 nM (active).

On to `CCN(CC)CCOc1ccc(C(=C(Cl)c2ccccc2)c2ccccc2)cc1`, for which the compound was classed as inactive; the AC50 is 4.08 µM (active) and 7.21 µM (active).

Turning to `CC(C)(c1ccc(O)cc1)c1ccc(O)cc1`, the AC50 is 4.93 µM (active).

With `Oc1ccc(C(c2ccc(O)cc2)C(Cl)(Cl)Cl)cc1`, the AC50 was 2.99 µM (active).

Turning to `CCSC(=O)N(CC(C)C)CC(C)C`, the AC50 is 1.4 µM (active).

For `C[C@]12CC[C@@H]3c4ccc(O)cc4CC[C@H]3[C@@H]1CC[C@@H]2O`, the outcome was inactive.

On to `CCOC(=O)NCCOc1ccc(Oc2ccccc2)cc1`, for which the compound was called inactive.

On to `C#CCOC(=O)[C@@H](C)Oc1ccc(Oc2ncc(Cl)cc2F)cc1`, for which the AC50 is 0.189 µM (active).

Regarding `N#CSCSc1nc2ccccc2s1`, the half-maximal activity concentration (AC50) was 0.466 µM (active).

For `O=c1c(-c2ccc(O)cc2)coc2cc(O)cc(O)c12`, the AC50 is 979 nM (active) and 1.06 µM (active) and 443 nM (active).

Regarding `C=CCOC(Cn1ccnc1)c1ccc(Cl)cc1Cl` (centres undefined), the concentration at half-maximal activity (AC50) is 0.166 µM (active).
